“And” between values parts separate entries of the source, which are not always exact repeats. Identical values can stand only once. Out of some 73,000 compounds screened, about 2,500 (3.4%) were called active. Entries that show only a call come without a potency. Roughly 7% stayed inconclusive and do not appear here. The sample holds actives, similar compounds and a random draw of the others, so the mix is not that of the screen. Unmarked numbers belong to inactive results. The call rests on the fitted dose curve; in most records, active means well fitted inhibition curve with a large enough effect; inconclusive means small, poorly fitted or top-dose-only effect; inactive means no such curve, though single readings can be large or run the other way.
Potency means the concentration at half of the fitted maximal effect.

Sequence of 3-hydroxyacyl-CoA dehydrogenase type-2 (Homo sapiens) (Q99714 whole entry, looked up): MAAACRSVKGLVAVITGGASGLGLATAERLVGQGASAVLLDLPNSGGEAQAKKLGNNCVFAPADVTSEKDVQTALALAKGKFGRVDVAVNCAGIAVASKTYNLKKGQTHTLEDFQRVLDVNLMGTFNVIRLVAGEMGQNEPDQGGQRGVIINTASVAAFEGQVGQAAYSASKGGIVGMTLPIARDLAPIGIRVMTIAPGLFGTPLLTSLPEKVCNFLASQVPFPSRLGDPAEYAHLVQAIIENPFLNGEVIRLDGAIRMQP
Sequence of 3-hydroxyacyl-CoA dehydrogenase type-2 (Homo sapiens) (Q99714 whole entry, looked up): as above

The target of this assay is 3-hydroxyacyl-CoA dehydrogenase type-2 (Homo sapiens) (UniProt Q99714). Briefly: qHTS Assay for Inhibitors of HADH2 (Hydroxyacyl-Coenzyme A Dehydrogenase, Type II). Further: nearly all actives have a fitted effect of over 60% in size. The conditions noted are these: recombinant HADH2, NADH fluorescence, beta-hydroxybutyryl-CoA; series mostly up to 57.1 µM. In short, it runs like this:
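Activity measured as NADH fluorescence gain (360/450 nm), taken as the change between first and last reads of a 4-min kinetic run. Conditions: pH 9.0 Tris buffer, 20 nM E. coli-expressed His-tagged enzyme, 1 mM NAD+, 90 uM beta-hydroxybutyryl-CoA; 15-min compound preincubation.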
(In general: qHTS replaces the single test concentration by a dilution series.)
As for `CO[C@H]1COC(=O)C/C=C\[C@H](C)COC(=O)[C@@H](OCc2ccccc2)/C=C\[C@@H]1C`, the activity change, negative = inhibition is 8.32% [at 11.4 µM].
As for `O=C(c1ccncc1)N1CCC2(CCN(Cc3cc(C(F)(F)F)cc(C(F)(F)F)c3)CC2)CC1`, the Potency result is “inactive”.
Regarding `CS(=O)(=O)N1CCC2(CC1)CN(Cc1ccccc1)C2`, the Potency result is “inactive”.
For `CS(=O)(=O)N1CCN(C(=O)c2cc3ccccc3oc2=O)CC1`, the Potency entry is “inactive”.
With `Cc1nc2cnc(N3CCNCC3)nc2n(CCc2ccccc2)c1=O`, the Potency result is “inactive”.
In the case of `CC(=O)OCCC(C)C`, the Potency entry is “inactive”.
On the same count and under the same terms, under `CN(C)CCCCNC(=O)c1ccc(Cc2nc3ccccc3[nH]2)cc1` stands “inactive”.
Consider `COc1cccc(C(=O)c2cc3ccc(O)cc3oc2=O)c1`, for which the Potency entry was “inactive”.
The same measure, in the same setting: under `Cc1ccc2oc(=O)ccc2c1` stands “inactive”.
Consider `COc1cccc(-c2nn(C)c3sc(C(=O)N4CCN(c5ccccc5)CC4)cc23)c1`, for which the Potency result was “inactive”.
As to `C=CC(=O)c1ccc2ccccc2c1`, the Potency is 20 µM (active).
With `O=c1oc2cc(O)ccc2cc1-c1ccc(F)cc1`, the Potency result was “inactive”.
As to `COC(=O)[C@@]1(C)C=C[C@@H](Cc2ccccc2)N1C(C)=O`, the Potency entry was “inactive”.
Regarding `Cc1cc(C(=O)O)ccc1[N+](=O)[O-]`, the Potency result is “inactive”.
As to `CO/N=C\[C@@H](C)[C@H](OCc1ccccc1)C(C)C`, the activity change, negative = inhibition was 2.33% [at 11.4 µM].
For the compound `CN1CCN(c2ncc3nc(-c4ccc(Cl)cc4)c(=O)n(-c4ccccc4)c3n2)CC1`, the Potency result is “inactive”.
On to `CCCC[C@H]1C(=O)N(c2ccccc2)N(c2ccc(O)cc2)C1=O`, for which the Potency entry was “inactive”.
As for `C/C=C/C=C/C(=O)O`, the Potency entry is “inactive”.
As to `Cc1c(O)c(Br)c(C)c(O)c1Br` (tested in a mixture with another compound), the Potency was 0.398 µM (active).
For `COC(=O)c1cnn2c(C(F)(F)F)cc(-c3ccco3)nc12`, the Potency is 31.6 µM (active).
For the compound `CN(c1ccccc1)c1ccc(/C=c2\s/c(=C(/C#N)C(=O)C(C)(C)C)n(Cc3ccco3)c2=O)cc1`, the Potency entry is “inactive”.
On to `N#Cc1cc2[nH]c(=O)c(=O)[nH]c2cc1[N+](=O)[O-]`, for which the Potency result is “inactive”.
In the case of `Cc1nc(C)c(C(=O)Nc2cccc(C)c2C)o1`, the Potency was 10 µM (active).
As to `Cc1ccc(S(=O)(=O)NCc2nc3ccccc3c(=O)n2N)cc1`, the Potency result was “inactive”.
Take `c1cnn(-c2cc(N3CCOCC3)ncn2)c1`: the Potency result is “inactive”.
With `CCCCC/C=C/C=C/C=O`, the Potency result was “inactive”.
`COc1ccc(-c2[nH]nc3c2C(c2ccncc2)C(C#N)=C(N)O3)cc1` (stereo unspecified): the Potency entry was “inactive”.
`CCC[C@@H]1C[C@@]1(CCC)[C@@H](NC(=O)c1ccccc1)c1ccc(C(=O)OC)cc1`: the Potency result was “inactive”.
In the case of `C=C(C)C1CC=C(C)C(O)C1` (stereo unspecified), the Potency entry is “inactive”.
Still for that read-out and setting: under `C[C@@H]1O[C@@H](O[C@@H]2[C@@H](O)[C@H](OCCc3ccc(O)c(O)c3)O[C@H](CO[C@@H]3O[C@H](CO)[C@@H](O)[C@H](O)[C@H]3O)[C@H]2OC(=O)/C=C/c2ccc(O)c(O)c2)[C@H](O)[C@H](O)[C@H]1O` stands 0.1 µM (active).
On to `CCC(=O)Nc1ccc(C(=O)Nc2ccc3c(c2)C(=O)N(CC2CCCO2)C3=O)cc1` (stereo unspecified), for which the Potency was 10 µM (active).
The same measure, in the same setting: in the case of `COc1ccc(-c2n[nH]c(C)c2-c2ccc(OC)c(OC)c2)c(O)c1` it was “inactive”; in that of `Cc1ccc(OCCCC(=O)N2CCOCC2)c(C)c1`, “inactive”.
Turning to `O=C(NCc1ccccn1)c1cc2ccccc2oc1=O`, the Potency result is “inactive”.
With `CC(C)NC[C@H](O)c1ccc2ccccc2c1`, the Potency result is “inactive”.
As to `CC1CCCCN1CCCNC(=O)c1ccc(-n2c(=O)c(=O)[nH]c3ccccc32)cc1` (stereo unspecified), the Potency entry is “inactive”.
`CC(C)[C@H](CO)Nc1nc(Nc2cc(N)cc(Cl)c2)c2ncn(C(C)C)c2n1`: the Potency entry is “inactive”.
The same measure, in the same setting: in the case of `Cc1nnc(SCc2ccc(C(=O)c3ccc(Cl)cc3)o2)n1-c1ccccc1` it was “inactive”; in that of `Cc1ccc(-n2ncc3c2ncn2nc(-c4ccco4)nc32)c(C)c1`, “inactive”.
Same read-out and setting: under `CCC[C@H]1C(=O)N2C(N(C)C)=Nc3ccc(C)cc3N2C1=O` stands “inactive”.
With `NC(=O)CSC1=Nc2ccccc2C2=NC(CCC(=O)NCc3ccc(F)cc3)C(=O)N12` (stereo unspecified), the Potency is 31.6 µM (active).
With `COC(=O)[C@@]1(Cc2ccccc2)[C@H]2c3cc(C(=O)N4CCCC4)n(Cc4ccc(C)o4)c3C[C@H]2CN1C(=O)c1ccccc1`, the Potency entry is “inactive”.
Regarding `Cn1c(C(=O)NCCc2ccsc2)cc2c(=O)n(C)c3ccccc3c21`, the Potency entry is “inactive”.
As to `O=c1[nH]c(-c2ccccc2)c(-c2ccccc2)[nH]1`, the Potency is 3.16 µM (active).
Regarding `O=C(Nc1nc(-c2ccncc2)cs1)C1COc2ccccc2O1` (stereo unspecified), the Potency is 1 µM (active).
As for `CC(=O)OCC1OC(C#CCCCc2ccccc2)C=CC1OC(C)=O` (stereo unspecified), the activity change, negative = inhibition was -21.4% [at 11.4 µM] and -18.3% [at 11.4 µM].
Consider `C[C@H]1CC[C@H](C(=O)O)N[C@@H]1c1ccc(C#Cc2ccccc2)cc1`, for which the activity change, negative = inhibition is 4.48% [at 11.4 µM].
Turning to `COCCn1c(=O)c(C)nc2cnc(N(C)C)nc21`, the Potency entry was “inactive”.
Turning to `Cc1nc2cnc(N3CCN(C)CC3)nc2n(CCC#N)c1=O`, the Potency entry is “inactive”.
On to `C[C@H](CCC(=O)NCC(=O)O)[C@H]1CC[C@H]2[C@H]3[C@@H](C[C@@H](O)[C@]12C)[C@]1(C)CC[C@H](O)C[C@@H]1C[C@@H]3O`, for which the Potency result was “inactive”.
On to `COC(=O)[C@H]1C[C@@H]1[C@H](NC(=O)Oc1ccc(F)cc1)c1ccccc1`, for which the Potency entry is “inactive”.
Still for that read-out and setting: in the case of `CC(=O)N1CCC2(CCCN(Cc3ccccc3)C2)CC1` it was “inactive”; in that of `CC(=O)c1c(N2CCOCC2)nc(=S)n(-c2cc(C)ccc2C)c1C`, “inactive”.
Consider `COc1ccc(Oc2ncc3nc(-c4ccc(F)cc4)c(=O)n(C)c3n2)cc1`, for which the Potency entry is “inactive”.
As for `C/C(CCN1CCc2nc(-c3ccccc3)c(-c3ccccc3)cc2C1)=N\O[C@@H](C)c1cn([C@@H]2COC[C@@H]2O)nn1`, the activity change, negative = inhibition was -0.942% [at 11.4 µM].
With `COc1ccc(-c2cc3ccc(OCc4nn[nH]n4)cc3oc2=O)cc1`, the Potency was 3.16 µM (active).
Still for that read-out and setting: in the case of `Cc1cc(C)c2c(n1)nn1c(N3CCN(c4cccc(Cl)c4)CC3)cc(C)nc21` it was “inactive”.
On to `CCN(CC)CCCCn1c(-c2ccccc2)nc2c(N3CCOCC3)nc(C)nc21`, for which the Potency entry is “inactive”.
For the compound `CCN(Cc1ccncc1)C(=O)[C@@H](CO)c1ccccc1`, the Potency entry is “inactive”.
Same read-out and setting: in the case of `N[C@H](C(=O)O)c1ccc(C(=O)O)c(O)c1` it was 31.6 µM (active).
Take `O=C(CN1C(=O)CCS(=O)(=O)c2ccccc21)NCc1ccc(F)cc1`: the Potency result was “inactive”.
For `COC(=O)[C@@H]1[C@H]2C[C@H]3c4[nH]c5cc(OC)ccc5c4CCN3C[C@@H]2C[C@@H](OC(=O)c2cc(OC)c(OC)c(OC)c2)[C@@H]1OC`, the Potency result is “inactive”.
For `O=C(O)C1=CCCN(CCON=C(c2ccccc2)c2ccccc2)C1`, the Potency entry is “inactive”.
`COc1ccc(CNc2ncnc3ccc(-c4cccnc4)cc23)c(OC)c1`: the Potency entry is “inactive”.
As for `O=C(O)CC(C(=O)O)C(CC(=O)O)C(=O)O` (stereo unspecified), the Potency entry was “inactive”.
In the case of `COc1ccc(-n2c(C)nc3c(cnn3-c3ccccc3)c2=O)cc1`, the Potency result is “inactive”.
Regarding `Cc1nc2nc(SCC(=O)NCc3ccco3)nn2c(C)c1Cc1ccccc1`, the Potency entry is “inactive”.
Same read-out and setting: in the case of `Cc1cnc(CNc2ncncc2-c2ccccc2Cl)cn1` it was “inactive”; in that of `COCC(=O)N1CCC2(CCCN(c3ccccc3)C2)CC1`, “inactive”.
With `O=S(=O)(O)CCN1CCOCC1`, the Potency entry was “inactive”.
As to `O=C(Nc1nncs1)c1ccccc1NS(=O)(=O)c1cccs1`, the Potency was 31.6 µM (active).
`COc1c(C)c2c(c(O)c1C/C=C(\C)CCC(=O)O)C(=O)OC2`: the Potency result is “inactive”.
Turning to `COC(=O)N1CCC[C@@]2(CCN(C(=O)NC(C)C)C2)C1`, the Potency entry is “inactive”.
As to `Nc1ccc2[nH]cc(CCC(=O)O)c2c1`, the activity change, negative = inhibition was -22.6% [at 11.4 µM].
As to `CC(NCCO)C(=O)C12CC3CC(CC(C3)C1)C2` (stereo unspecified), the Potency was 31.6 µM (active).
On to `CC(C)CSC[C@@H]1O[C@H](n2cnc3c(N)nccc32)[C@H](O)[C@@H]1O`, for which the activity change, negative = inhibition is 7.39% [at 11.4 µM].
On to `N#CC1=C(N)Oc2cc(O)ccc2C1C1CCCCC1` (stereo unspecified), for which the Potency result is “inactive”.
With `N#Cc1ccccc1-n1c(N)c(C(=O)N2CCCC2)sc1=S`, the Potency was 2.51 µM (active).
In the case of `CC/C=C/C/C=C/C/C=C/CCCCCCCC(=O)OCC`, the Potency result is “inactive”.
As to `COc1ccc2c(=O)cc(-c3ccccc3)oc2c1O`, the Potency entry was “inactive”.
`O=C(Oc1cccnc1)c1cc2ccccc2oc1=O`: the Potency was 20 µM (active).
Consider `c1ccc2c(Nc3ccncc3)nc(-c3ccc4c(c3)OCO4)nc2c1`, for which the Potency was 25.1 µM (active).
The same measure, in the same setting: in the case of `CCS(=O)(=O)N(C)[C@@H]1c2cc(C#N)ccc2OC(C)(C)[C@H]1O` it was “inactive”.
The same measure, in the same setting: in the case of `CC(C)NC(=O)N1CC[C@@]2(CCCN(C(=O)c3cccc(F)c3)C2)C1` it was “inactive”.
With `CC(N)=NCc1cccc(CN)c1`, the Potency entry was “inactive”.
Still for that read-out and setting: in the case of `Cc1ccc(-n2ncc3c(N4CCN(c5ccc(F)cc5)CC4)ncnc32)c(C)c1` it was “inactive”; in that of `CCCC[C@@H]1C[C@H]1C(NC(=O)c1ccco1)c1ccc(C(=O)OC)cc1` (stereo partly specified), “inactive”; in that of `CCN(CC)c1ccc2oc(=O)c(C)nc2c1`, 3.98 µM (active).
Regarding `CN1CCN2c3ccccc3Cc3ccccc3[C@@H]2C1`, the Potency result was “inactive”.
Turning to `COC(=O)C(C)Sc1ccc2nnc(-c3cccc(F)c3)n2n1` (stereo unspecified), the Potency is 12.6 µM (active).
Same read-out and setting: in the case of `COc1ccc(N)c(OC)c1` it was “inactive”; in that of `Oc1ccc(-c2csc(Nc3cccnc3)n2)cc1`, “inactive”; in that of `Cc1cccn2c(=O)c3cc(C#N)c(=O)n(CCCN4CCOCC4)c3nc12`, 31.6 µM (active).
Same read-out and setting: in the case of `COc1ccc(-n2c(=O)c(C)nc3cnc(N4CCOCC4)nc32)cc1` it was “inactive”; in that of `O=C(Nc1cccc(F)c1)N1CC2(CCN(C(=O)c3csnn3)CC2)C1`, “inactive”; in that of `Oc1ccc(O)c2c(O)cccc12`, 1.26 µM (active).
For `CC(C)C1N=C2c3ccccc3N=C(SCC(=O)c3ccc(O)c(O)c3)N2C1=O` (stereo unspecified), the Potency result is “inactive”.
For the compound `O=C(O)[C@@H](S)[C@H](S)C(=O)O`, the Potency is 1 µM (active).
With `CCCc1[nH]nc2c1C(c1ccc(OC)c(Cn3nc(C)c(Br)c3C)c1)C(C#N)=C(N)O2` (stereo unspecified), the Potency result is “inactive”.
Still for that read-out and setting: in the case of `Nc1ccccc1N` it was “inactive”; in that of `FC(F)(F)c1cc(-c2ccco2)nc(N2CCOCC2)n1`, “inactive”.

The values are drawn from PubChem BioAssay AID886 (National Center for Advancing Translational Sciences (NCATS), 2007).
